A selection: hits, their analogues and other compounds. The true share with any hit is near 21%.
TDP1 cell noCPT – qHTS for Inhibitors of human tyrosyl-DNA phosphodiesterase 1 (TDP1): qHTS in cells in absence of CPT; 420,000 compounds, 15% hits; Potency, µM (highest dose often 46.2 µM), inactives show top-dose activity change, negative = growth inhibition, usual class: inhibitors; AID 686978, 2013; DT40 Tdp1-/- hTDP1 cells, no CPT, ATP luminescence, 48 h; note: potency is the fitted concentration of half-maximal effect; nearly all actives have a fitted effect of over 55% in size
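Growth kinetics read by CellTiter-Glo luminescence after ≥48 hr at 37 °C. Cells: DT40 Tdp1-/- stably carrying human TDP1, 400 per well, compound exposure in the absence of CPT (DMSO vehicle).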
RORgamma inh – ROR gamma (mouse) transcription inhibition; P51450; Drosophila S2 Gal4-RORgamma UAS-luciferase reporter, 20 h; Potency, µM (titrated, usually from 53.6 µM), inactives show top-dose activity change, negative = inhibition, hits mostly inhibitors; 310,000 compounds, 5.4% hits; note: potency is the fitted concentration of half-maximal effect; nearly all actives have a fitted effect of over 60% in size
Target sequence (P51450 whole entry, looked up, the tested form may be a part): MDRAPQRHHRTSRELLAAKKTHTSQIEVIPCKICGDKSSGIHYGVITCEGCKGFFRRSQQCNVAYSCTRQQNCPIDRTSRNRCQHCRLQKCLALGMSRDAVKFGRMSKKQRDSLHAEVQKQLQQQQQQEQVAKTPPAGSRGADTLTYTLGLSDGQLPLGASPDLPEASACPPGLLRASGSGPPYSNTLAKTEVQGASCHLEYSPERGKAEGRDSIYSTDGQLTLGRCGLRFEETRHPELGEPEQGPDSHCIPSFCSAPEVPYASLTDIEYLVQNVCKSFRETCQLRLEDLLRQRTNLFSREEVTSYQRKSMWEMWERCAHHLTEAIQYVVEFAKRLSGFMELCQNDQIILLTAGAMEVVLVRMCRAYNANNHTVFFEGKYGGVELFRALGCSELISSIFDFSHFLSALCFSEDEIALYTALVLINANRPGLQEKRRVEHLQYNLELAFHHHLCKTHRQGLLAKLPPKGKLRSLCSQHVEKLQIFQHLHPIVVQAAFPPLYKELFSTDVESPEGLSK
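Luminescence from a UAS-regulated Photinus luciferase reporter in stably transfected Drosophila Schneider cells is measured; decreased signal marks ROR gamma inhibition. Fusion expression is induced by 700 uM copper sulfate for 20 hr.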
ELG1 repair inh – blocks ELG1-dependent DNA repair in HEK293T cells. HEK293T ELG1-luciferase reporter, luminescence, 16 h; DNA damage induced by 5-fluorouridine. Potency, µM (highest dose often 46.1 µM), for inactives: at the highest dose activity change, negative = inhibition, usual class: inhibitors. 330,000 compounds, 2.3% hits. AID 504467; note: potency is the fitted concentration of half-maximal effect; nearly all actives have a fitted effect of over 55% in size
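Quantitative HTS, concentration-response format. 2,000 cells/well co-treated with 5-fluorouridine and compound, 16 hr in 5% CO2 at 37 °C; ONE-Glo luminescence read after 30 min.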
DT40 TDP1 CPT – growth inhibition of DT40 Tdp1-/-;hTDP1 cells with camptothecin (screen for TDP1 inhibitors); chicken DT40 Tdp1-/-;hTDP1 cells + 20 nM CPT, ATP luminescence, 48 h; Potency, µM (titrated, usually from 46.2 µM), inactives show at the top dose activity change, negative = growth inhibition, most hits filed as inhibitors; 420,000 compounds, 12% hits; AID 686979; note: potency is the fitted concentration of half-maximal effect; nearly all actives have a fitted effect of over 55% in size
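Chicken DT40 Tdp1-/- cells complemented with human TDP1, 400 cells/well, exposed to compounds plus 20 nM camptothecin for at least 48 h at 37 C; viability read as ATP content by CellTiter-Glo luminescence.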
IL1B secr inh – inhibitors of inflammasome signaling (IL-1 beta secretion); THP-1 LPS/ATP IL-1B secretion, AlphaLISA, 16 h; stronger effect = lower value; activity change, % at 57.5 µM; 360,000 compounds, 4.7% hits; in the data active = activity change below about -50%; inconclusive = mostly about -30% to -49%
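THP-1 cells pretreated 1 hr with compounds (up to 57.5 uM final), then stimulated with LPS (250 ng/mL final) plus ATP (1.25 mM final); secreted IL-1B measured by AlphaLISA after 16 hr, decreased signal indicating inhibition.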
Gal4-VP16 FLuc – Gal4-VP16 reporter inhibition counter-screen; Drosophila S2 Gal4-VP16 UAS-luciferase, luminescence, 20 h; Potency, µM (titrated, usually from 53.6 µM), without a hit: at the top dose activity, negative = inhibition, hits mostly inhibitors; 310,000 compounds, 3.5% hits; AID 2546;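 note: Gal4-VP16 expression switched on by copper sulfate through the metallothionein promoter; potency is the fitted concentration of half-maximal effect; nearly all actives have a fitted effect of over 50% in size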
Active calls of the source: *; [ ] = dose if it differs, or a comment. Unless noted, calls come from the whole dose curve; as a rule, active = well fitted curve in the direction sought with a large enough effect; inconclusive = small, poorly fitted or top-dose-only effect, or another doubt; inactive = no such curve, though single readings can be large; an effect the other way counts as inactive or inconclusive. % is set by controls: 0 for no effect and ±100 for the full control effect.

Results for COC1OC2COC(c3ccccc3)OC2C(OC(C)=O)C1OC(C)=O (stereo not given) ?
TDP1 cell noCPT: 4.3%; DT40 TDP1 CPT: 0.1%; IL1B secr inh: 18.8

Results for Cc1ccccc1-c1nnn(Cc2cccc(S(=O)(=O)N3CCOCC3)c2)n1 ?
TDP1 cell noCPT: inconclusive; ELG1 repair inh: -23.3%; DT40 TDP1 CPT: inconclusive; IL1B secr inh: 4.3

Results for CCOC(=O)C1CCN(C(=O)COC(=O)/C=C/c2ccc([N+](=O)[O-])cc2)CC1 ?
TDP1 cell noCPT: inconclusive; ELG1 repair inh: -15.5%; DT40 TDP1 CPT: inconclusive; IL1B secr inh: -0.6

Results for Cc1onc(-c2ccccc2)c1C(=O)NNC(=S)NC(=O)/C=C/c1cccs1 ?
TDP1 cell noCPT: 23.1µM*; RORgamma inh: 3.55µM*; ELG1 repair inh: -17.3%; DT40 TDP1 CPT: 16.4µM*; IL1B secr inh: 30.0; Gal4-VP16 FLuc: 4.47µM*

What do the screens show for `Nc1ncnc2c1ncn2[C@@H]1O[C@H](CNCc2cccc(C#Cc3ccccc3)c2)[C@@H](O)[C@H]1O`?
TDP1 cell noCPT: inconclusive; ELG1 repair inh: 13.1%; DT40 TDP1 CPT: 14.6µM*; IL1B secr inh: -4.0

Results for Oc1ccc(Cl)cc1C1=NNC(c2cccs2)C1 (stereo not given) ?
TDP1 cell noCPT: inconclusive; RORgamma inh: 5.01µM*; ELG1 repair inh: inconclusive; DT40 TDP1 CPT: inconclusive; IL1B secr inh: 2.4; Gal4-VP16 FLuc: inconclusive

What do the screens show for `CCS(=O)(=O)N1CCN(c2ncnc3sc(C)c(C)c23)CC1`?
TDP1 cell noCPT: inconclusive; RORgamma inh: 21.2%; ELG1 repair inh: inconclusive; DT40 TDP1 CPT: -24.4%; IL1B secr inh: 22.3; Gal4-VP16 FLuc: 9.8%

Results for O=C1/C(=C\c2cc(Br)cc(Br)c2O)SC(=S)N1Cc1ccccc1 ?
TDP1 cell noCPT: 14.6µM*; RORgamma inh: 12.6µM*; ELG1 repair inh: 23.1µM*; DT40 TDP1 CPT: 13µM*; IL1B secr inh: -9.5; Gal4-VP16 FLuc: inconclusive

Results for COc1cc2c(cc1OC)CN(C1CCC(C(C)(C)C)CC1)CC2 (stereo not given) ?
TDP1 cell noCPT: 20.6µM*; DT40 TDP1 CPT: inconclusive

Results for C[C@@H]1CCCCO[C@@H](CN(C)S(=O)(=O)c2cccs2)[C@@H](C)CN([C@H](C)CO)C(=O)c2cc(NS(=O)(=O)c3ccccc3)ccc2O1 ?
TDP1 cell noCPT: 8.2µM*; DT40 TDP1 CPT: 16.4µM*; IL1B secr inh: inconclusive

How did COc1ccccc1C(=O)NC(=O)COC(=O)c1ncc(Cl)c(Cl)c1Cl do in these assays?
TDP1 cell noCPT: -5.0%; ELG1 repair inh: inconclusive; DT40 TDP1 CPT: inconclusive; IL1B secr inh: 10.5

Results for Cc1cc(C)c(S(=O)(=O)NCCc2sc3nc(-c4ccc(F)cc4)nn3c2C)c(C)c1 ?
TDP1 cell noCPT: 20.6µM*; DT40 TDP1 CPT: inconclusive

Results for CCn1c(SCC(=O)N2CCc3ccccc3C2)nc2sc(C)c(C)c2c1=O ?
TDP1 cell noCPT: 20.6µM*; RORgamma inh: inconclusive; ELG1 repair inh: -19.2%; DT40 TDP1 CPT: inconclusive; IL1B secr inh: 15.4; Gal4-VP16 FLuc: -4.5%

How did O=[N+]([O-])c1cncc([N+](=O)[O-])c1Nc1ccccc1Cl do in these assays?
TDP1 cell noCPT: 23.1µM*; RORgamma inh: -33.2%; ELG1 repair inh: 1.4%; DT40 TDP1 CPT: 18.4µM*; IL1B secr inh: -21.3; Gal4-VP16 FLuc: -14.2%

Results for O=C(CSc1ccc([N+](=O)[O-])cc1)Nc1cccc(S(=O)(=O)Nc2ccccc2F)c1 ?
TDP1 cell noCPT: inconclusive; RORgamma inh: 38.7%; ELG1 repair inh: inconclusive; DT40 TDP1 CPT: 9.2µM*; IL1B secr inh: 17.9; Gal4-VP16 FLuc: -19.0%

What do the screens show for `Cc1cc(C)c(S(=O)(=O)N2CCOC2CNC(=O)C(=O)NCCCn2ccnc2)c(C)c1` (stereo not given)?
TDP1 cell noCPT: -2.5%; RORgamma inh: -0.8%; ELG1 repair inh: inconclusive; DT40 TDP1 CPT: -12.5%; IL1B secr inh: -16.7; Gal4-VP16 FLuc: -6.0%

What do the screens show for `O=C1C=CC(c2ccccc2)(c2ccccc2)CC1`?
TDP1 cell noCPT: inconclusive; DT40 TDP1 CPT: inconclusive; IL1B secr inh: -0.5

What do the screens show for `CCOC(=O)[C@]12CCCC=C1N(Cc1ccccc1)C(=O)[C@H](CC(=O)N1CCC(c3ccccc3)CC1)C2`?
TDP1 cell noCPT: inconclusive; DT40 TDP1 CPT: 16.4µM*; IL1B secr inh: -5.0

What do the screens show for `Cc1cccc2c(C(=O)N3CCN(C(=O)c4ccco4)CC3)cc(-c3cccc(Br)c3)nc12`?
TDP1 cell noCPT: inconclusive; RORgamma inh: inconclusive; ELG1 repair inh: inconclusive; DT40 TDP1 CPT: inconclusive; IL1B secr inh: -71.2*; Gal4-VP16 FLuc: inconclusive

Results for COC(=O)[C@@]1(Cc2ccccc2)[C@H]2C(=O)N(C)C(=O)[C@H]2[C@H]2CN=C(SCc3ccccc3)N21 ?
TDP1 cell noCPT: inconclusive; ELG1 repair inh: 14.0%; DT40 TDP1 CPT: 14.6µM*; IL1B secr inh: 3.7

Results for COCCNC(=S)Nc1ccc(S(=O)(=O)Nc2ncccn2)cc1 ?
TDP1 cell noCPT: 0.5%; RORgamma inh: -3.4%; ELG1 repair inh: -18.8%; DT40 TDP1 CPT: 0.2%; IL1B secr inh: 8.6; Gal4-VP16 FLuc: 6.1%

Results for Cc1ccc(C)c(OCC(=O)N(Cc2nnc(-c3ccccc3Cl)o2)C2CC2)c1 ?
TDP1 cell noCPT: inconclusive; ELG1 repair inh: -27.1%; DT40 TDP1 CPT: inconclusive; IL1B secr inh: -5.1

How did O=[N+]([O-])c1cccc(-c2ccc(/C=N/Nc3nc(N4CCCCC4)nc(N4CCCCC4)n3)o2)c1 do in these assays?
TDP1 cell noCPT: inconclusive; RORgamma inh: 10µM*; ELG1 repair inh: inconclusive; DT40 TDP1 CPT: inconclusive; IL1B secr inh: -14.4; Gal4-VP16 FLuc: -5.7%

What do the screens show for `CCOC(=O)C(=CN=C(N)Nc1nc2ccccc2o1)C(=O)OCC`?
TDP1 cell noCPT: -17.6%; RORgamma inh: 7.08µM*; ELG1 repair inh: inconclusive; DT40 TDP1 CPT: -6.0%; IL1B secr inh: 0.0; Gal4-VP16 FLuc: inconclusive

What do the screens show for `COCCN(CC(=O)Nc1cccc(C)c1C)C(=O)/C=C/c1ccc2c(c1)OCCO2`?
TDP1 cell noCPT: 0.3%; DT40 TDP1 CPT: -17.6%; IL1B secr inh: -10.1

What do the screens show for `O=C(/C=C/c1ccco1)NCc1ccccn1`?
TDP1 cell noCPT: inconclusive; RORgamma inh: 4.47µM*; ELG1 repair inh: inconclusive; DT40 TDP1 CPT: -19.1%; IL1B secr inh: -10.7; Gal4-VP16 FLuc: 1.7%

Screens from PubChem.
